Test results published in PubChem BioAssay (NCATS).
Inconclusive results are not listed. Calls of active or inactive are those of the source. Calls come from the whole dose curve; as a rule, active = well fitted inhibition curve with a large enough effect; inconclusive = small, poorly fitted or top-dose-only effect; inactive = no such curve, though single readings can be large or run the other way.
Potency is the fitted concentration of half-maximal effect.

What follows are compounds tested against Aldehyde dehydrogenase 1A1 (Homo sapiens) (UniProt P00352) (assay: qHTS for Inhibitors of the Aldehyde Dehydrogenase Family (ALDH1A1) Confirmatory screens (AID 2061316; note: nearly all actives have a fitted effect of over 65% in size)). Details: ALDH inhibition qHTS; series mostly up to 47.3 µM.
For `C[N+](C)(C)CC#CCOC(=O)Nc1cccc(Cl)c1`, the Potency was 22.5 µM (active). With `CN(N=O)c1cc(O)ccc1O` the Potency was 2.25 µM (active). In the case of `NC(=O)COc1c(F)cc(SCCNS(=O)(=O)c2ccccc2)cc1F`, the Potency is reported as 14.2 µM (active).
